“And” between values parts separate entries of the source, which are not always exact repeats. Equal values may be shown once. The campaign covered roughly 300,000 compounds. About 37,000 (12%) were called active. This is one part of a sample in which actives are shown more often than they occur. A number with no mark means an inactive call. Rule as the data show it: active = max response mostly above about 13% (no sharp cut-off); inactive = mostly below about 14%.

The assay is described as follows: Cycloheximide Counterscreen for Small Molecule Inhibitors of Shiga Toxin. Also: read at 38.3 µM for the half of the compounds with a filed dose; 0% is about no effect. The conditions noted are these: cell reporter, cycloheximide protein synthesis inhibition counterscreen; hits give high values. (In general: A counterscreen serves to expose hits that act by an unwanted route or on another target.)
Turning to `CC(OC(=O)c1ccccc1OCc1ccc(Cl)cc1)C(N)=O` (stereo not drawn), the max response is 2.27%.

Take `CCCCSc1nnc2c(n1)OC=Nc1ccccc1-2`: the max response is 12.2%.

In the case of `C=C(C)CSc1nc(N)c2c3c(sc2n1)CCC3`, the max response is 18.4% (active).

Regarding `CSc1cccc(NC(=O)CSc2ccccc2)c1`, the max response was 39.6% (active).

For the molecule `CC(C)Oc1c(Br)cc(Br)cc1/C=N/NC(N)=S`, the max response is -0.405%.

Take `O=C(CCCc1ccccc1)NCc1ccccc1`: the max response was 28.4% (active).

With `O=C(CN1CCCCCC1)Nc1ccc(Cl)cc1F`, the max response was 8.65%.

Regarding `Cc1ccc2c(c1)N(CC(=O)NCCc1ccc(Cl)cc1)C(=O)c1cccnc1O2`, the max response is -1.47%.

Consider `Cc1c(Cc2ccccc2)c(=O)oc2cc(OCC(N)=O)ccc12`, for which the max response is 1.87%.

For `O=[N+]([O-])/C=C/c1ccc2c(ccn2Cc2ccccc2)c1`, the max response is -1.88%.

Take `CCOc1ccc2c(=O)c(-c3ccc4c(c3)OCCCO4)c(C)oc2c1`: the max response is 7.6%.

Take `CCNC(=O)N1CCCC(C(=O)c2ccc(-c3ccccc3)cc2)C1` (stereo not drawn): the max response is 35% (active).

Regarding `Cc1ccc(N(C)C(=O)Oc2cccc3ccc(C)nc23)cc1`, the max response was -4.01%.

Consider `Cc1ccc(SCC(=O)Nc2ccc3c(c2)OCCO3)cc1`, for which the max response was 73.6% (active).

With `COc1ccccc1-c1cnn2c(N3CCOCC3)cc(C)nc12`, the max response is 52% (active).

Take `CCCCCCCN=C(C)c1ccccc1O`: the max response was -3.52%.

With `Cc1cccc(C(=O)Nc2ccc(CC(=O)O)cc2)c1`, the max response is -5.6%.

As for `CN(c1ccccc1)S(=O)(=O)c1ccc(C(=O)NCCc2ccccc2)cc1`, the max response was 11.2%.

Regarding `CC1(C)C2CCC1(CS(=O)(=O)NCCc1c[nH]c3ccccc13)C(=O)C2` (stereo not drawn), the max response was -4.31%.

For the molecule `COc1ccccc1-c1sc2ccccc2c1-c1ccc(C(C)=O)cc1`, the max response was 25.3% (active).

On to `COc1ccc(C[C@H](C(=O)O)N2C(=O)c3ccc(C(=O)O)cc3C2=O)cc1`, for which the max response is -3.3%.

For `Cc1ccc(S(=O)(=O)NC(=O)c2cccc(C)c2)cc1`, the max response was 13.6%.

Turning to `COc1ccccc1OC(C)C(=O)Nc1ccc(S(=O)(=O)Nc2nccs2)cc1` (stereo not drawn), the max response is -6.41%.

Take `Cc1ccc(C(=O)NCC(=O)NCc2cc(=O)n(C)c(=O)n2C)cc1`: the max response was -0.788%.

Turning to `COc1cc(SC#N)ccc1N=Cc1c(C)[nH]n(-c2ccc(C)cc2)c1=O`, the max response was -1.77%.

For `CN1CCN(Cc2nc3cc(NC(=O)COc4ccc([N+](=O)[O-])cc4)ccc3n2C)CC1`, the max response was -3.77%.

As for `COc1ccccc1NC(=O)C1CCN(C(=O)c2ccc(C(C)(C)C)cc2)CC1`, the max response was -1.21%.

Take `Cc1ccc(CNC(=O)C2CCN(S(=O)(=O)c3ccc4nc5c(c(C(=O)O)c4c3)CC(C)CC5)CC2)cc1` (stereo not drawn): the max response was -2.65%.

As to `CCOC(=O)c1nc(Nc2ccc(C(=O)OC)cc2)c2ccccc2n1`, the max response was 9.36%.

For `CCOC(=O)c1cc(OC(=O)c2ccccc2Cl)n(-c2ccccc2)n1`, the max response is 28.5%.

Take `COc1ccccc1CNC(=O)c1ccc(SC)cc1OC`: the max response was 8.03%.

For `COc1ccc(/C=C(/CC(=O)Nc2ccc(C)cc2)c2nc3ccccc3s2)cc1`, the max response was 21.2% (active).

As for `CCC(=O)Nc1cccc(C2=NOC3(C2)C[C@@H](C(N)=O)N(C(=O)c2cc([N+](=O)[O-])cc([N+](=O)[O-])c2C)C3)c1` (stereo partly drawn), the max response was 3.34%.

As for `CN(C)/C=C(/C(=O)c1ccccc1Cl)S(C)(=O)=O`, the max response is -0.829%.

Regarding `CCCCC(=O)NCc1ccc(F)cc1`, the max response is -4.14%.

Turning to `Clc1ccc(-c2cc(-c3ccccn3)on2)c(Cl)c1`, the max response was 29.5% (active).

`CCOc1ccc(NC(=O)CCS(=O)(=O)c2ccc3c(c2)CCCN3C(=O)CC)cc1`: the max response was -2.69%.

As to `Cc1ccc(OCC(=O)Nc2ccc(S(=O)(=O)Nc3ccccn3)cc2)cc1`, the max response was 1.04%.

In the case of `Cc1ccc(C)c(NC(=O)c2cc(-c3cc(C)cc(C)c3O)n[nH]2)c1`, the max response was 5.99%.

`Cc1ccccc1-n1c(C)cc(/C=N/NC(=O)c2ccc(CN3CCOCC3)cc2)c1C`: the max response was 1.39%.

For the molecule `CN(C)S(=O)(=O)c1cccc(NC(=O)Cc2ccsc2)c1`, the max response was -3.01%.

As to `C#CCOc1ccc(/C=C2/C(=O)NN(c3ccccc3)C2=O)cc1OC`, the max response is -3.05%.

Turning to `COc1ccc(CC(=O)Nc2sc(Cc3ccccc3)c(C)c2C(N)=O)cc1`, the max response is -4.58%.

On to `CCC(C)(C)NC(=O)CN(C(=O)C(=O)Nc1ccc2c(c1)OCCO2)C(C)(C)CC`, for which the max response is -5.87%.

For the molecule `NC(=O)COC(=O)/C=C/c1ccc2ccccc2n1`, the max response was 16.4% (active).

For `CN(Cc1cccnc1)C(=O)c1cc(COc2ccc3ncccc3c2)on1`, the max response was 7.18%.

Regarding `Cc1cccc(CNS(=O)(=O)c2ccc(-c3cnc(C4CC4)o3)cc2)c1`, the max response is 18.8%.

For `O=C(Nc1ccc(F)cc1)C(=O)c1cn(CC(=O)N2CCOCC2)c2ccccc12`, the max response is -0.871%.

Take `O=C(Nc1cnccn1)c1cccnc1`: the max response was -3.29%.

`CC1CN(C(=O)CN2C(=O)NC(C)(c3ccccc3)C2=O)CC(C)O1` (stereo not drawn): the max response was -0.354%.

With `COC(=O)c1ccc(NC(=O)CSc2nnc(CNc3ccc(OC)cc3)n2C)cc1`, the max response was 15.4% (active).

In the case of `COc1ccc(N2CCN(S(=O)(=O)c3cc(Br)cnc3N)CC2)cc1`, the max response was -1.92%.

With `CC(=O)c1cc(C#N)c(SCC(=O)Nc2nccs2)nc1C`, the max response is 24.6% (active).

As to `O=C(CN1CCN(c2ccc(O)cc2)CC1)Nc1ccc(-c2ccccc2)cc1`, the max response is -0.918%.

For `Cc1ccc(S(=O)(=O)NCCC(=O)Nc2cccc(S(N)(=O)=O)c2)cc1C`, the max response was -4.85%.

`CCOC(=O)c1ccc(NC(=O)Cn2nnc(-c3ccc(C)cc3)n2)cc1`: the max response was -3.53%.

For `O=C(Cc1c[nH]c2ccccc12)N/N=C/c1cccc(F)c1`, the max response is 11.5%.

Regarding `Cc1ccc(-c2noc(CSc3nnc(-c4ccncc4)n3-c3ccc(F)cc3)n2)cc1`, the max response is 0.685%.

With `COCCn1c(SCC(=O)Nc2nc(C)cs2)nnc1C(C)C`, the max response is -4.2%.

Consider `N#CC(=C1SC=CS1)c1nc(-c2ccccc2)cs1`, for which the max response was 58.5% (active).

Take `CCOc1ccccc1N1CN(Cc2ccccc2)CNC1=S`: the max response was -1.15%.

As to `O=C(NCc1ccc2c(c1)OCO2)c1ccc(Cl)s1`, the max response is 17.6% (active).

Take `O=C(c1ccc(Cl)cc1)n1cnc2ccccc21`: the max response was -2.21%.

Regarding `CCOc1ccc(N(CC(=O)NCCc2ccc(F)cc2)S(=O)(=O)c2ccccc2)cc1`, the max response is 0.706%.

For the molecule `CN(CCc1ccccn1)C(=O)c1ccc(OC2CCN(Cc3ccccn3)CC2)cc1`, the max response is 0.254%.

Turning to `CN(CC(=O)Nc1cccc(F)c1)CC(=O)Nc1cccc([N+](=O)[O-])c1`, the max response is 13.6%.

For `COc1ccc(N(C(=O)c2ccc(C)cc2)S(=O)(=O)c2cccs2)cc1`, the max response was 10.9%.

For the molecule `COCCNC(=O)NC(=O)COC(=O)C1(c2ccc(Cl)cc2)CC1`, the max response is 7.97%.

For the molecule `O=C(Nc1ccc2c(c1)OCO2)C1CC(c2c(F)cccc2Cl)=NO1` (stereo not drawn), the max response was 31.8% (active).

For the molecule `CCn1c(SCC(=O)Nc2ccc(Br)cc2)nc2sc3c(c2c1=O)CCN(C)C3`, the max response was 9.46%.

Regarding `Cc1nc2ccccc2n1CC(O)c1ccccc1` (stereo not drawn), the max response was -1.62%.

On to `O=C(NC(c1ccccc1)c1ccccc1)N1CCN(CCO)CC1`, for which the max response is -1.21%.

With `COc1ccc(NC(=O)ON=C2c3ccccc3-c3ccccc32)cc1`, the max response was 36.1% (active).

For the molecule `COc1ccc(S(=O)(=O)N(C)CC(=O)NCCCN2CCOCC2)cc1Cl`, the max response is -1.58%.

On to `CCC1Oc2ccccc2N(CC(=O)NCCCN2CCN(CC)CC2)C1=O` (stereo not drawn), for which the max response is -1.43%.

For the molecule `CCC1=NN2C(=N)/C(=C/c3cc(C)n(-c4ccccc4)c3C)C(=O)N=C2S1`, the max response is 4.37%.

Take `COc1cc(C(=O)N[C@@H](C)C(=O)NCc2ccco2)cc(OC)c1OC`: the max response is -1.35%.

`O=C(NCc1cc(F)cc(C(F)(F)F)c1)C1CCC(=O)N(C2CCCC2)C1` (stereo not drawn): the max response was 25.3%.

In the case of `CCn1c(=O)n(CC)c2cc(N3CCCC3)c(NC(=O)c3ccccc3Br)cc21`, the max response was -1.85%.

In the case of `CCCc1nc(SCC(=O)N2CCCC2)c2c(=O)n(C)c(=O)n(C)c2n1`, the max response is -1.08%.

For `CCOC(=O)C1CCCN(C(=O)COc2ccc(N(C)S(=O)(=O)c3ccc(C)cc3)cc2)C1` (stereo not drawn), the max response was -3.78%.

On to `O=C(Cc1ccc([N+](=O)[O-])cc1)Nc1ccc(C(=O)N2CCOCC2)cc1`, for which the max response was -1.78%.

As to `COc1ccccc1-n1c(C)nc2cc(C(=O)NCc3ccc4c(c3)OCO4)ccc21`, the max response was 5.54%.

Turning to `CCNC(=O)N1c2ccccc2Sc2ccccc21`, the max response is -0.857%.

In the case of `CCc1ccccc1NC(=O)CCOc1ccccc1`, the max response was 0.846%.

With `O=C(N/N=C/c1ccccc1O)/C(=C/c1ccccc1)CCO`, the max response was 16.6% (active).

As to `NC(=O)c1ccc(NC(=O)COC(=O)c2ccc([N+](=O)[O-])cc2)cc1`, the max response was 0.779%.

For the molecule `COc1ccccc1C(=O)N/C(=C/c1ccco1)C(=O)Nc1ccc(C(=O)O)cc1`, the max response was -3.58%.

Regarding `CN(C)C(=O)c1coc2nc3ccccc3nc12`, the max response is 4.74%.

Consider `COc1ccc(N2CCN(S(=O)(=O)c3ccc4c(c3)NC(=O)C(C)C(=O)N4)CC2)cc1` (stereo not drawn), for which the max response is -1.38%.

In the case of `CC(C)(C)c1ccc(C(=O)NNC(=O)Cc2ccccc2)cc1`, the max response was 37.7% (active).

For the molecule `COC(=O)c1ccc2c(=O)n(CCN3CCOCC3)c(SCC(=O)Nc3cccc(OC)c3)nc2c1`, the max response is -1.03%.

For the molecule `NC(=O)c1sc2nc3c(c(-c4ccccc4)c2c1N)CCC3`, the max response is -2.08%.

Regarding `CCC1C(=O)c2ccccc2N(C)C1=O` (stereo not drawn), the max response is -0.886%.

With `CCOc1ccccc1NC(=O)CCS(=O)(=O)c1cccc2nsnc12`, the max response was -6.23%.

In the case of `COc1ccc2c(C)c(CCC(=O)NC3CC3)c(=O)oc2c1C`, the max response was 9.57%.

On to `O=c1ccnc(Nc2ccc(Cl)cc2)[nH]1`, for which the max response was 1.06%.

With `CCOC(=O)C(=Cc1ccccc1OC)C(=O)OCC`, the max response was 2.29%.

Take `O=C(COc1ccc(Cl)cc1)NCCS(=O)(=O)N1CCN(c2ccc(F)cc2)CC1`: the max response is -2.81%.

As for `COc1ccccc1C1C(C(N)=O)=C(C)Nc2nc(CCCO)nn21` (stereo not drawn), the max response was -5.85%.

Consider `Nc1nnnn1/N=C/c1cc([N+](=O)[O-])ccc1O`, for which the max response was 1.42%.

For `COc1ccc2c3c1O[C@H]1C[C@@H](O)C=C[C@@]31CCN(C)C2`, the max response is -0.885% and -4.86%.

For `COC(=O)c1ccc(NC(=O)c2ccco2)cc1`, the max response was 25.4% (active).

`Cc1cc(Br)ccc1NC(=O)c1cnc(N2CCN(c3ccccn3)CC2)c2ccccc12`: the max response is -4.22%.

As to `c1ccc(CN2CCC(N=C3NN=C(c4ccc5c(c4)OCCO5)CS3)CC2)cc1`, the max response is 32.2% (active).

For `Cn1c(SCC(=O)N/N=C/c2ccc(O)c(O)c2)nc2ccccc21`, the max response is -3.26%.

As for `Cc1cc(NC(=O)Nc2ccccc2)n(-c2ccccc2)n1`, the max response is 18.1% (active).

Consider `N/C(=N\OC(=O)CC1CCCCC1)c1ccccc1`, for which the max response is 40.4% (active).

(Values after PubChem BioAssay AID2314 (National Center for Advancing Translational Sciences (NCATS), 2010).)
